Among the data in PubChem BioAssay (Tox21) are Potency values, retold here.

Assay [1] in a line: qHTS assay for identifying genotoxic compounds that show differential cytotoxicity against isogenic chicken DT40 cell lines with known DNA damage response pathways - wild type cell line (AID 743012). Further: nearly all actives have a fitted effect of over 60% in size. Further: potency means the concentration at half of the fitted maximal effect. In outline: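 Wild type DT40, 300 cells/well, ~0.5 h settle at 37 C/5% CO2; compounds in DMSO added by pintool; 40 h at 37 C/5% CO2; CellTiter-Glo, 30 min RT; luminescence.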
Assay [2] in a line: qHTS assay for identifying genotoxic compounds that show differential cytotoxicity against isogenic chicken DT40 cell lines with known DNA damage response pathways - Rev3 mutant cell line (AID 743014). Further: nearly all actives have a fitted effect of over 55% in size. Further: potency means the concentration at half of the fitted maximal effect.
The nature of assay [3]: qHTS assay for identifying genotoxic compounds that show differential cytotoxicity against isogenic chicken DT40 cell lines with known DNA damage response pathways - Rad54/Ku70 mutant cell line (AID 743015). Further: nearly all actives have a fitted effect of over 60% in size. Further: potency means the concentration at half of the fitted maximal effect.
A short description of assay [4]: qHTS assay to identify small molecule antagonists of the androgen receptor (AR) signaling pathway - cell viability counter screen (AID 743033; further: nearly all actives have a fitted effect of over 45% in size).
A short description of assay [5]: qHTS assay to identify small molecule antagonists of the androgen receptor (AR) signaling pathway using the MDA cell line - cell viability counter screen (AID 743041; further: nearly all actives have a fitted effect of over 45% in size). In outline: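 MDA-kb2 AR-luc human breast carcinoma cells (MMTV-luciferase, AR/GR responsive) were treated with compounds plus R1881 agonist for 16 h at 37 °C. Viability was read as CellTiter-Fluor fluorescence in the same wells as the reporter assay.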

Assay [6] concerns the target Androgen receptor (Homo sapiens) (UniProt P10275). As to the kind of experiment: qHTS assay to identify small molecule agonists of the androgen receptor (AR) signaling pathway using the MDA cell line (AID 743040; further: nearly all actives have a fitted effect of over 20% in size). In outline: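 MDA-kb2 breast carcinoma cells stably carrying an MMTV-driven luciferase reporter (AR- and GR-responsive) were seeded and held 5 h at 37C, 0% CO2, then exposed to compounds in DMSO for 16 h. Luminescence was read 30 min after ONE-Glo addition.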

The target is the same in assay [7]. Briefly: qHTS assay to identify small molecule antagonists of the androgen receptor (AR) signaling pathway using the MDA cell line (AID 743042; further: nearly all actives have a fitted effect of over 55% in size). The procedure, abridged: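 MDA-kb2 cells (human breast carcinoma, stably carrying an MMTV-luciferase reporter responsive to AR and GR) were plated at 3,000 cells/well and preincubated 5 hr at 37C, then given compound plus R1881 agonist for 16 h. ONE-Glo luminescence was read.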

Results filed as inconclusive are left out. The source made the active and inactive calls. The call rests on the fitted dose curve; in most records, active means well fitted curve in the direction sought with a large enough effect in the repeat runs; inconclusive means weak or mixed curves; inactive means no such curve, though single readings can be large; an effect the other way counts as inactive or inconclusive.

Chain of Androgen receptor (Homo sapiens) (P10275 whole entry, looked up): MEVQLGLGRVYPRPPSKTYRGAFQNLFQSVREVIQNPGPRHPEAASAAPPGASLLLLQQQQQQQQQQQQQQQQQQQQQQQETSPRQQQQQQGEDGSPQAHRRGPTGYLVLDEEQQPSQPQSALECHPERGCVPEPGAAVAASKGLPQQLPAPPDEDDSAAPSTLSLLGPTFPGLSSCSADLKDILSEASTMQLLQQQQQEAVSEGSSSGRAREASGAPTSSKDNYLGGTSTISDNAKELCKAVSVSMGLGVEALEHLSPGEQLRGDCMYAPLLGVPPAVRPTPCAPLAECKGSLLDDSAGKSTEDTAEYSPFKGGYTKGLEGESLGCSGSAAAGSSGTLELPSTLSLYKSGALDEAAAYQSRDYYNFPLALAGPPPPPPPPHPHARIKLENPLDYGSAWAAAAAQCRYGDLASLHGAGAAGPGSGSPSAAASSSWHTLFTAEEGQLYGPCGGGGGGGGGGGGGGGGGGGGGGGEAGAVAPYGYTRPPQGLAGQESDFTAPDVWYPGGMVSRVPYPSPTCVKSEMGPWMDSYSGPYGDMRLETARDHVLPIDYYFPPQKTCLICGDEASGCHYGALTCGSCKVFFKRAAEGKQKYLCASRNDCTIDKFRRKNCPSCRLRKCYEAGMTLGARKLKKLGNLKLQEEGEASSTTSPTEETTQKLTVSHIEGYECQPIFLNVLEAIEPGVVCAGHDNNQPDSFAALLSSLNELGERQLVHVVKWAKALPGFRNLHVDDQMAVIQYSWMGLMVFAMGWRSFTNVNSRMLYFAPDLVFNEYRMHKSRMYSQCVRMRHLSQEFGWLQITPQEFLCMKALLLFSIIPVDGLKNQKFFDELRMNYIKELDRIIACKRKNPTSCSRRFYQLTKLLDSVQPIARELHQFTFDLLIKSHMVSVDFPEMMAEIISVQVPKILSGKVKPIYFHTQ

With `C[C@H](/C=C/[C@H](C)C(C)(C)O)[C@H]1CC[C@H]2/C(=C/C=C3C[C@@H](O)C[C@H](O)C3)CCC[C@]12C`, the Potency result in assay [1], in assay [2], in assay [3], in assay [4] and in assay [5] was “inactive” each time.

On to `CCCCCCCCCCCCCCCCSCC(COC)COP(=O)([O-])OCC[N+](C)(C)C` (stereo not drawn), for which the Potency entry in assay [2], in assay [3], in assay [4], in assay [6] and in assay [7] was “inactive” each time.

For `CC[C@@H](C(=O)O)[C@@H]1O[C@@H]([C@@H](C)[C@H](O)[C@H](C)C(=O)[C@H](CC)[C@H]2O[C@]3(C=C[C@@H](O)[C@]4(CC[C@@](C)([C@H]5CC[C@](O)(CC)[C@H](C)O5)O4)O3)[C@H](C)C[C@@H]2C)[C@@H](C)C[C@@H]1C`, the Potency was 237 nM (active) in assay [1], 168 nM (active) in assay [2] and 237 nM (active) in assay [3].
